Data: PubChem BioAssay (NCATS)
Records with an inconclusive call do not appear. Entries that show only a call come without a potency. The source made the active and inactive calls. Calls come from the whole dose curve; as a rule, active = well fitted inhibition curve with a large enough effect; inconclusive = small, poorly fitted or top-dose-only effect; inactive = flat fitted curve, though single readings scatter.

What follows are molecules tested against Calcium and integrin-binding protein 1 (Homo sapiens) (UniProt Q99828) (assay: Primary qHTS for Identification of Calcium Integrin Binding Protein 1 (CIB1) Competitor (AID 1508620)). Conditions: CIB1-GST / FITC-alphaIIb peptide fluorescence polarization; series mostly up to 114 µM.
Summary of the method: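 Fluorescence polarization competition: GST-tagged CIB1 (1 uM final) preincubated with compound 15 min at room temperature, then FITC-labelled alphaIIb peptide (100 nM final) added. After 15 min at room temperature, polarization read at Ex 480/Em 540.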
Potency is the fitted concentration of half-maximal effect.

Chain of Calcium and integrin-binding protein 1 (Homo sapiens) (Q99828 whole entry, looked up): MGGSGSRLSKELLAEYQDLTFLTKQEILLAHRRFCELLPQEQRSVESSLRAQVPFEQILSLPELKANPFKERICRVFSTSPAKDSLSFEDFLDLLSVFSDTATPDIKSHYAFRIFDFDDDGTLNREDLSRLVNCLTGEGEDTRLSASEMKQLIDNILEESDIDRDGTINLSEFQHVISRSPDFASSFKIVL

Question: How did the Potency turn out when Cn1nc(C(C)(C)C)cc1C(=O)NC(Cc1cccc(Cl)c1)C(=O)NCC#N (stereo not drawn) was run?
Answer: inactive

Question: For C[C@@H](O)[C@H](NC(=O)c1ccc(C#Cc2ccc(CN3CCOCC3)cc2)cc1)C(=O)NO, which Potency is on record?
Answer: inactive

Question: For CC(Cc1cc2c(c(C(N)=O)c1)N(CCCO)CC2)NCCOc1ccccc1OCC(F)(F)F (stereo not drawn), which Potency is on record?
Answer: inactive

Question: CC(C)c1cc2c(c(O)c1O)[C@@]13CCCC(C)(C)[C@@H]1[C@H](OC3=O)C2=O was tested. Which Potency did it give?
Answer: inactive

Question: How did the Potency turn out when CC(=O)OC1/C(C)=C/C(=O)C(OC(C)=O)C(C)(C)/C=C/C(C)C(=O)C2(OC(C)=O)CC(C)C(OC(=O)c3ccccc3)C12 (stereo not drawn) was run?
Answer: inactive

Question: With CO[C@H]1O[C@@H]2O[C@]3(C)CC[C@H]4[C@H](C)CC[C@@H]([C@H]1C)[C@@]24OO3 as the molecule, how does the Potency read?
Answer: inactive

Question: How did the Potency turn out when Nc1ccccc1N was run?
Answer: 100 µM (active)

Question: With CS(=O)(=O)NCC1CCC(Nc2nc3c(s2)CCSc2ccccc2-3)CC1 (stereo not drawn) as the molecule, how does the Potency read?
Answer: inactive

Question: For CC(=O)O[C@H]1C(=O)[C@@]2(C)[C@H]([C@H](OC(=O)c3ccccc3)[C@]3(O)C[C@H](OC(=O)[C@H](O)[C@@H](NC(=O)c4ccccc4)c4ccccc4)C(C)=C1C3(C)C)[C@]1(OC(C)=O)CO[C@@H]1C[C@@H]2O, which Potency is on record?
Answer: inactive

Question: How did the Potency turn out when O=C(O)COCCN1CCN([C@H](c2ccccc2)c2ccc(Cl)cc2)CC1 was run?
Answer: inactive

Question: How did the Potency turn out when COc1ccc(-c2nc(-c3ccc(-c4cccc(Cl)c4)o3)[nH]c2-c2ccc(OC)cc2)cc1 was run?
Answer: inactive

Question: Which Potency does the source give for O=C(O)c1c(O)c(-c2ccccc2)nc2ccccc12 here?
Answer: inactive

Question: COC(=O)C1(C)CCC2(C(=O)O)CCC3(C)C(=CCC4C5(C)CC(O)C(OC6OCC(O)C(O)C6O)C(C)(CO)C5CCC43C)C2C1 (stereo not drawn) was tested. Which Potency did it give?
Answer: inactive
